Reference: PubChem BioAssay AID1452 (National Center for Advancing Translational Sciences (NCATS), 2008)
About 190 (0.13%) of roughly 150,000 compounds were called active. Inconclusive results (about 2%) are left out. The sample holds actives, similar compounds and a random draw of the others, so the mix is not that of the screen. A number with no mark means an inactive call. The call rests on the fitted dose curve; in most records, active means well fitted inhibition curve with a large enough effect; inconclusive means small, poorly fitted or top-dose-only effect; inactive means flat fitted curve, though single readings scatter.

target: Polyunsaturated fatty acid lipoxygenase ALOX12 (Homo sapiens) (UniProt P18054); experiment: qHTS Assay for Inhibitors of 12-hLO (12-human lipoxygenase); conditions: purified 12-hLO, xylenol orange hydroperoxide absorbance; series mostly up to 57.1 µM; activity change, negative = inhibition: at the top concentration; further: nearly all actives have a fitted effect of over 55% in size
Sequence (P18054 whole entry, looked up): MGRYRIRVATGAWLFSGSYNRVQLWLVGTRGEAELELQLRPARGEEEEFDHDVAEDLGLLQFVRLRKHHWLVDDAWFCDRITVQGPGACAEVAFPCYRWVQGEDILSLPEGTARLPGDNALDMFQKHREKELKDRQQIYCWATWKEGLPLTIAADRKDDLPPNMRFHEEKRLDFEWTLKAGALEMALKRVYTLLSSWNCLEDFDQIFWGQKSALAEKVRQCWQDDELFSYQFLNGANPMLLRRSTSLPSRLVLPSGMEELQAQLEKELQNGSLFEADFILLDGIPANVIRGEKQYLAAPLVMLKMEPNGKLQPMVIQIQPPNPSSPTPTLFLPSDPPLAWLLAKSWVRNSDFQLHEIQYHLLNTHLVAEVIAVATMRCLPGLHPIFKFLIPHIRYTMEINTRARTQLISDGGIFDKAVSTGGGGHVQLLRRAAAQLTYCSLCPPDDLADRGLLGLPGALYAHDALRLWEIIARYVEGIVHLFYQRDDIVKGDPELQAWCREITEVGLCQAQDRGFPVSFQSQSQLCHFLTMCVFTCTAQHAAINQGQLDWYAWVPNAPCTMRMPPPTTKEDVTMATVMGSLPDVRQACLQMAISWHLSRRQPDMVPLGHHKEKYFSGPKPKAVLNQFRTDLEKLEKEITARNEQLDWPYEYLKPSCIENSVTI
From the text: Assay Provider: Holman, T.R., University of California, Santa Cruz Screening Center PI: Austin, C.P. Screening Center: NIH Chemical Genomics Center [NCGC] Human lipoxygenase 12hLO is a member of the closely related lipoxygenase family of enzymes which catalyze the site-specific oxidation of arachidonic acid to various hormone precursor molecules and as such is a candidate for drug development in a variety of disease areas, such as cancer and inflammation. Inhibition of 12hLO activity was screened by utilizing arachidonic acid as a substrate. The extent of hydroperoxide product formation was measured by a secondary chromogenic reaction in which xylenol orange (XO, Sigma-Aldrich, cat. number 39,818-7) reacts with the ferric ions produced from the reaction between the hydroperoxide and ferrous ions. The Fe(III)-XO complex is characterized with red-shifted absorbance at 560 nm. A purified preparation of human 12hLO was supplied by Professor Ted Holman, University of California, Santa Cruz.
Assay Protocol: Buffer: 25 mM Hepes pH 7.0, 0.01% Triton X-100. Reagents/Controls: Buffer in columns 3 and 4 as negative control (no enzyme). Substrate solution: 40 uM arachidonic acid (Sigma-Aldrich, St. Louis, MO) final concentration dispensed throughout the plate. Enzyme: 150 nM 12hLO final concentration in columns 1, 2, 5-48. Column 1 is neutral (100% activity). Column 2 contained pin-transferred titration of NDGA (nordihidroguaiaretic acid, Sigma-Aldrich, N 5023, top concentration 20 mM in DMSO, then 1:3 dilution in duplicate). (Dilution factor: 23 nL into 4 uL.) Chromogenic detection reagent (divalent iron/xylenol orange, Fe-XO): 200 uM xylenol orange plus 300 uM ferrous ammonium sulfate prepared freshly in 50 mM sulfuric acid. Assay Steps: Three uL of enzyme were dispensed to 1536-well Greiner black clear bottom plates. Compounds and controls (23 nL) were transferred via Kalypsys PinTool. The plates were incubated for 15 min at room temperature, and then 1 uL of substrate solution was added to start the reaction. After room temperature incubation for 30 minutes, 4 uL of Fe-XO solution was added to each well and the plates were incubated for 30 min. The absorbance at 405 and 573 nm were measured using ViewLux (Perkin-Elmer) High-throughput CCD imager and absorbance protocol settings. The 573-to-405 absorbance ratio was used to compute reaction progress.
On the % scale 0 is the no-effect control and ±100 the full control effect; potency means the concentration at half of the fitted maximal effect.

SMILES | activity change, negative = inhibition | Potency
COc1cccc(C(=O)Nc2cc3c(cc2Br)OCCCO3)c1 | -0.158% | 
COCCCNC(=S)NC(=O)c1ccccc1 | -6.12% | 
CCOc1ccc(N2C(=O)/C(=C/c3ccc(C)o3)N(C)C2=S)cc1 | -4.46% | 
COC(=O)CCCC1=CC2=CC(=O)C(C)(OC(=O)c3cccs3)C(=O)C2=CN1c1ccc(CO)cc1 (configuration not stated) | -2.32% [at 11.4 µM] | 
CCCCC/C=C\C/C=C\CCCCCCCCCC(N)=O | 1.17% | 
CCCCCCCC/C=C\CCCCCCCC(=O)NCC(=O)O | 3.9% | 
CCCCCCCC[n+]1cccc(C(=O)N2c3c(nc(N)[nH]c3=O)NC(C)C2C)c1 (configuration not stated) | -3.59% | 
C=C1C2C[C@H](O)C(C)(C)[C@@]2(O)[C@H](O)C[C@]23C[C@@](C)(O)[C@H](CC[C@H]12)[C@H]3O (some centres not stated) | -0.156% | 
COC(=O)c1c(NC(=O)COC(=O)[C@@H](NS(=O)(=O)c2ccccc2)C(C)C)sc2c1CCC2 | -1.84% | 
COc1ccc(-c2nnc(SCc3cccnc3)o2)cc1 | -1.27% | 
O=c1cc(CN2CCN(S(=O)(=O)/C=C/c3ccccc3)CC2)c2ccc(O)cc2o1 | -3.24% | 
CCOC(=O)c1cnc2ccc(F)cc2c1Nc1ccc2c(c1)OCCO2 | -1.08% | 
CCOC(=O)C1C/C(=C\C(C)=O)c2cccc(C(F)(F)F)c2O1 (configuration not stated) | -1.22% [at 0.00818 µM] | 
CC(=O)Nc1ccc(S(=O)(=O)NCC(=O)OCc2cc(=O)oc3ccc4ccccc4c23)cc1 | 1.72% | 
CCCCS(=O)(=O)N1C2=NC(C(=O)OC)=C(C(=O)OC)[C@@H]3N(Cc4ccccc4)c4ccccc4[C@]23C[C@H]1C(=O)OC | 2.88% [at 11.4 µM] | 
COc1ccc(CCNC(=O)/C(C#N)=C2\N=C(NC(=O)c3cccs3)c3ccccc32)cc1 | 0.415% | 
CCCCC[C@H](O)/C=C/[C@@H]1[C@@H](CC(=O)CCC(=O)O)[C@@H](O)C[C@H]1O | 1.55% | 
CC(NC(=O)CCC(=O)N1CCN(S(=O)(=O)c2ccc(Cl)cc2)CC1)c1ccccc1 (configuration not stated) | -1.88% | 
O=C(Cn1cnc2ccccc21)N/N=C/c1ccco1 | -2.72% | 

SMILES | activity change, negative = inhibition | Potency
CC1(C)O[C@@H]2C[C@@H]3[C@H]4C[C@@H](F)C5=CC(=O)C=C[C@]5(C)[C@@]4(F)[C@@H](O)C[C@]3(C)[C@]2(C(=O)CO)O1 | -0.431% [at 0.00818 µM] | 
O=C(O)c1ccc(N=NN2CCOCC2)cc1 | -1.99% | 
c1ccc(C2=Nc3cccc4cccc(c34)N2)cc1 | 0.53% | 
CC(=O)c1c(O)cc2n(c1=O)-c1ccc(Cl)cc1C2(C)C | 5.14% | 
O=C(NCc1cccs1)c1ccc(Br)o1 | 8.12% | 
COc1ccc(NS(=O)(=O)c2ccc(NC(=S)NC(=O)CC(C)C)cc2)cc1 |  | 15.8 µM (active)
COc1cccc(-c2cc(=O)c3cc(NC(=O)c4ccc(C)cc4)ccc3[nH]2)c1 | 0.685% [at 0.00818 µM] | 
COC(=O)C1=C(C(=O)OC)[C@@H]2Nc3ccccc3[C@@]23C[C@@H](C(=O)OC)N(S(=O)(=O)c2ccc([N+](=O)[O-])cc2)C3=N1 | -6.39% [at 11.4 µM] | 
CCOC(=O)C1=C(NC(=S)NC(=O)c2ccccc2)c2ccccc2CC1(C)C |  | 25.1 µM (active)
COc1cc(NS(=O)(=O)c2ccc(N/C=C(\C=O)c3nc4cc(Cl)ccc4o3)cc2)nc(OC)n1 |  | 15.8 µM (active)
COC(=O)Cc1ccc(NC(=S)NCc2ccc(Cl)cc2)cc1 | -16.8% | 
O=C(CNCc1ccc(F)cc1)Nc1ccccc1-c1ccccc1 | -0.876% | 
S=C(NCc1ccc(Cl)cc1)NC12CC3CC(CC(C3)C1)C2 |  | 22.4 µM (active)
COc1cc(NS(=O)(=O)c2ccc(N=Cc3c(C)[nH]n(-c4ccccc4)c3=O)cc2)nc(OC)n1 | -2.19% | 
CCCCC/C=C\C/C=C\C/C=C\CCCCCCC(N)=O | 4.46% | 
CC1=C(C/C=C(\C)CCCC(C)CCCC(C)CCCC(C)C)C(=O)c2ccccc2C1=O (configuration not stated) | -5.67% [at 0.00818 µM] | 
COc1ccccc1N=Cc1c(O)c2ccccc2oc1=O | 0.0273% | 
CCOC(=O)c1c(NC(=O)C2(C)Cc3ccccc3C(=O)O2)sc2c1CCCC2 (configuration not stated) | 15.1% | 
COc1ccc(-c2nnc(SC(C)C#N)o2)cc1 (configuration not stated) | -9.79% | 

SMILES | activity change, negative = inhibition | Potency
C[C@H]1Cc2c(-c3ccccc3)nc3c(c2CO1)CN(C(=O)C1CC1)CC3 | 2.53% [at 11.4 µM] | 
COC(=O)C1=C(C(=O)OC)[C@@H]2N(C)c3ccccc3[C@@]23C[C@@H](C(=O)OC)N(S(=O)(=O)c2cccs2)C3=N1 | -1.35% [at 11.4 µM] | 
COc1ccc(-c2nc3c(c4c2C[C@H](c2ccccc2)OC4)CN(C(=O)c2cccnc2)CC3)c(C)c1 | 1.97% [at 11.4 µM] | 
COC(=O)C1=C(C(=O)OC)[C@@H]2N(Cc3ccccc3)c3ccccc3[C@@]23C[C@@H](C(=O)OC)N(S(=O)(=O)c2ccc(C(F)(F)F)cc2)C3=N1 | -1.93% [at 11.4 µM] | 
C=CC1=C2C=C(C3CC3)N(CC(C)C)C=C2C(=O)C(C)(OC(=O)c2ccco2)C1=O (configuration not stated) | 0.586% [at 11.4 µM] | 
COc1ccc(Cl)cc1C(=O)NCC#N | 0.698% | 
COc1cc(OC)cc(C(=O)Nc2ccc(S(=O)(=O)Nc3cc(C)on3)cc2)c1 | -4.65% | 
COc1ccc(C(=O)COC(=O)c2ccc3ccccc3n2)cc1 | -2.31% | 
Cc1ccc(-c2cc(C(=O)NCc3cn(C)nc3C)c3cc(Br)ccc3n2)cc1 | 2.04% | 
CC1CCCCN1S(=O)(=O)c1ccc(S(=O)(=O)N(CC(=O)Nc2ccccc2)Cc2cccs2)cc1 (configuration not stated) | 0.18% | 
CCCCOc1ccc(C(=O)N/C(=C/C=C/c2ccccc2)C(=O)N2CCOCC2)cc1 | -1.06% | 
CC(C)C(C)(C#N)NC(=O)CSc1nc2scc(-c3ccccc3)c2c(=O)[nH]1 (configuration not stated) | inactive | 
Cc1ccc(S(=O)(=O)N(Cc2ccc(Cl)cc2)c2ccccc2C(=O)NCc2cccnc2)cc1 | 1.33% | 
COC(=O)CCCC1=CC2=C(c3ccccc3)C(=O)C(C)(OC(=O)C3CCCC3)C(=O)C2=CN1c1ccc(OC)cc1 (configuration not stated) | -9.71% [at 11.4 µM] | 
COCCN1C(=O)N[C@@H](CCc2ccccc2)[C@H](C(C)=O)[C@H]1C | 1.29% [at 11.4 µM] | 
O=C(OC1CCOC1=O)c1cccc(S(=O)(=O)Nc2ccc(F)cc2)c1 (configuration not stated) | 1.87% | 
CC(C)Oc1ccc(CCc2n[nH]c(=S)n2Cc2ccccc2)cc1 |  | 31.6 µM (active)
CN(C)CCCNC(=S)NCc1ccc(Cl)cc1 | -4.25% | 
O=[N+]([O-])c1ccccc1SNc1ccccn1 | 2.54% | 
